# Assay results: PubChem BioAssay AID818 (SRMLSC, 2007)
# The whole screen tested about 140,000 compounds, of which about 2,100 (1.5%) were called active. Only a selection was taken, and actives are over-represented in it overall. Unmarked numbers belong to inactive results.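 How the source made its calls: active means viability at or under a set limit, the compound median less 4 SD (cut at about 6% in these data); inactive means the rest.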
# Assay: primary screen for growth suppressors in beta-catenin knockout HCT116 cells (colon tumor, human) (AID 818);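 further: 0% = Hyamine 1622 control at 20 µM and 100% = untreated cell control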
# Conditions: CellTiter-Glo, 60 h, at 10 µM, active compounds read low
row,SMILES,viability
1,Cc1cccc(OP(=O)(Oc2cccc(C)c2)OC(c2ccccc2)C(F)(F)F)c1 (stereo not given),66.6%
2,C[N+]1(C)CCOC(O)(c2ccc(-c3ccc(C4(O)C[N+](C)(C)CCO4)cc3)cc2)C1 (stereo not given),79.5%
3,Cc1nn(Cc2ccccc2Cl)c(Cl)c1C(=O)OC(C(=O)NC(N)=O)C(C)C (stereo not given),83%
4,Cc1ccc2c(c1)=C/C(=C\c1c(O)[nH]c(=O)[nH]c1=O)C(=O)N=2,82.4%
5,CN(C)c1ccc(/C=C2\CC3C4CC=C5CC(O)CCC5(C)C4CCC3(C)C2=O)cc1 (stereo not given),2.09% (active)
